Menin-MLL TR inh – menin-MLL binding inhibition, Texas Red mutant peptide; O00255; Menin + Texas Red MLL mutant peptide, fluorescence polarization; Potency, µM (doses to about 61.6 µM), without a hit: at the highest dose FP activity change, negative = inhibition, actives largely listed as inhibitors; hit rate 0.23% among 270,000; AID 1768; active = well fitted inhibition curve with a large enough effect in the polarisation, with a control signal flat, not every such curve was filed as active; inconclusive = small, poorly fitted or top-dose-only effect, or effect the other way, or a change in a side signal; inactive = no such curve, though single readings can be large or run the other way; the % refers to the polarisation; note: potency is the fitted concentration of half-maximal effect; % of control where 0% means no effect
Target sequence (O00255 whole entry, looked up): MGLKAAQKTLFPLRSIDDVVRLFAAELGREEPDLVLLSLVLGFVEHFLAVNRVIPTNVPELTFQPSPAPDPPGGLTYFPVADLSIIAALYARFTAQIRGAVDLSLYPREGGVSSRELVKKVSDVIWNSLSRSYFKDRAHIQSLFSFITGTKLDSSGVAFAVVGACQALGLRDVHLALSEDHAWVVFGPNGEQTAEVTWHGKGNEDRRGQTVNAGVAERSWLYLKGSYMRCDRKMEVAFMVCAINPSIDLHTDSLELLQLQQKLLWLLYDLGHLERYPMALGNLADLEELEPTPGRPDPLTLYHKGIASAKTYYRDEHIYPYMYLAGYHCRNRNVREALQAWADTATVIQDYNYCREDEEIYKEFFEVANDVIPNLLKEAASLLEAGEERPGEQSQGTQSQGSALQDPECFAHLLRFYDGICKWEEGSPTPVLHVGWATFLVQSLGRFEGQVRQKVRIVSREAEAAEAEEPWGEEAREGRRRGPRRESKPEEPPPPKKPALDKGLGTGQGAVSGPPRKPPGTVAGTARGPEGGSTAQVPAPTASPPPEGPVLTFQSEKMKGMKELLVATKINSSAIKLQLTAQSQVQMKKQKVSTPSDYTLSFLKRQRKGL
Menin MLL FP FL – inhibitors of human menin-MLL interaction, wild-type MLL peptide; FP activity change, % at 61.4 µM; Fluorescence polarization, fluorescein-MLL peptide displacement from menin; 290,000 tested, under 10 active; active = well fitted curve in the direction sought with a large enough effect in the polarisation, not every such curve was filed as active; inconclusive = small, poorly fitted or top-dose-only effect, or effect the other way, or a change in a side signal; inactive = no such curve, though single readings can be large or run the other way; the % refers to the polarisation; note: % of control where 0% means no effect
MLL CXXC-DNA inh – inhibitors of human MLL CXXC domain-DNA interaction; MLL-CXXC / FITC-HOXA9 DNA fluorescence polarization; Q03164; hit rate 0.037% among 290,000; Potency, µM (highest dose often 115 µM), inactives show top-dose activity change, negative = inhibition, hits mostly inhibitors; active = well fitted inhibition curve with a large enough effect in the polarisation, with a control signal flat, not every such curve was filed as active; inconclusive = small, poorly fitted or top-dose-only effect, or effect the other way, or a change in a side signal; inactive = no such curve, though single readings can be large or run the other way; the % refers to the polarisation; note: potency is the fitted concentration of half-maximal effect
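Steps: dispense CXXC domain solution (7 uM) → pin compounds or unlabeled HOX-A9 DNA control → 5 min ambient → add FLSN-HOX-A9 solution (50 nM) → spin → 30 min ambient → fluorescence polarization. Tris pH 7.5/NaCl/DTT/BSA buffer.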
Epigenetic derep – epigenetic control regulation, reporter derepression; murine LDR cells, GFP reporter derepression, 30 h; Potency, µM (series often up to 53.9 µM), inactives show at the top dose GFP activation, actives largely listed as activators; hit rate 0.2% among 280,000; AID 1865; note: potency is the fitted concentration of half-maximal effect; % of control where 0% means no effect; nearly all actives have a fitted effect of over 60% in size
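In this reporter-derepression format, murine cells bearing a silenced integrated CMV-GFP locus incubate with test compound (30 h, 37 C), then are washed and imaged; fluorescent objects of 20–120 um count as induced cells.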
ClpP mod – qHTS Assay for Activators of ClpP. ATP-dependent Clp protease proteolytic subunit (Bacillus subtilis (strain 168)), P80244. purified B. subtilis ClpP, FRET peptide cleavage, 20 min. Potency, µM (series often up to 57.5 µM), for inactives: top-dose activity change, negative = active. hit rate 1.9% among 340,000. AID 651965, 2013; active = well fitted falling curve with a large enough effect; inconclusive = small, poorly fitted or top-dose-only effect; inactive = no such curve, though single readings can be large or run the other way; note: potency is the fitted concentration of half-maximal effect; the source files actives as falling curves though it sought activators and does not explain the sign; nearly all actives have a fitted effect of over 65% in size
Target sequence (P80244 whole entry, looked up): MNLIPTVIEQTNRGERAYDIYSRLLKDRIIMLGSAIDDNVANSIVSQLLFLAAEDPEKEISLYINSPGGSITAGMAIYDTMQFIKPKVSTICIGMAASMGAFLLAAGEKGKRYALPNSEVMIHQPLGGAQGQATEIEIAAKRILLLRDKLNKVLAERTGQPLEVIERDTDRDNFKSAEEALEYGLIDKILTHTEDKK
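FRET quenching reversal measured ClpP activation: 10 microg/mL B. subtilis ClpP at pH 8 with the FRET-FV decapeptide, read at 430 nm after 320 nm excitation. The 20-min minus 0-min signal was scaled between DMSO/no-enzyme wells and ADEP (5.8 microM final).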
PINK1 modulator – modulators of PINK1 expression. AID 624263. Potency, µM (doses to about 76.6 µM), for inactives: at the highest dose activation (PINK1 increase), actives largely listed as activators. PINK1 immunofluorescence, high-content cytometry, 24 h. hit rate 0.2% among 410,000; active = well fitted activation curve with a large enough effect; inconclusive = small, poorly fitted or top-dose-only effect; cell line not stated here; note: potency is the fitted concentration of half-maximal effect; % of control where 0% means no effect; nearly all actives have a fitted effect of over 65% in size
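Stable cell line, 250 cells/well, 12 h attachment; compounds pinned at 5 concentrations, 24 h; CCCP control. Fixed with nuclear dye, primary antibodies 12 h at 10 degrees C, secondary plus cell stain; laser-scanning cytometer read.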
MLL CXXC Fl – disrupts human MLL CXXC domain binding to DNA | shares compounds with MLL CXXC-DNA inh | MLL CXXC-DNA binding, fluorescein FP | Potency, µM (titrated, usually from 345 µM), for the others: top-dose activity change, negative = inhibition, most hits filed as inhibitors | hit rate 70% among 200; note: potency is the fitted concentration of half-maximal effect; nearly all actives have a fitted effect of over 80% in size
MLL CXXC FP-TR – inhibitors of human MLL CXXC domain-DNA interaction, Texas Red format; shares compounds with MLL CXXC-DNA inh; MLL CXXC-DNA binding, Texas Red fluorescence polarization; Potency, µM (series often up to 345 µM), inactives show top-dose activity change, negative = inhibition, hits mostly inhibitors; hit rate 40% among 200; note: potency is the fitted concentration of half-maximal effect; % is set by controls: 0 for no effect and ±100 for the full control effect; nearly all actives have a fitted effect of over 75% in size
MLL CXXC HTRF – inhibitors of human MLL CXXC domain-DNA interaction, HTRF format. shares compounds with MLL CXXC-DNA inh. MLL CXXC-DNA binding, HTRF, biochemical. Potency, µM (doses to about 172 µM), for inactives: top-dose activity change, negative = inhibition, actives largely listed as inhibitors. hit rate 30% among 210. AID 624162; note: % is set by controls: 0 for no effect and ±100 for the full control effect; nearly all actives have a fitted effect of over 80% in size
Starred values were filed as active, the others as inactive; ? = inconclusive; · = no result given; [ ] = remark or other dose. Rows were chosen to be rich in hits. Some 1.9% of all compounds tested hit in one or more screens of this group. Unless noted, calls come from the whole dose curve; as a rule, active = well fitted curve in the direction sought with a large enough effect; inconclusive = small, poorly fitted or top-dose-only effect, or another doubt; inactive = no such curve, though single readings can be large; an effect the other way counts as inactive or inconclusive.

SMILES | Menin-MLL TR inh | Menin MLL FP FL | MLL CXXC-DNA inh | Epigenetic derep | ClpP mod | PINK1 modulator | MLL CXXC Fl | MLL CXXC FP-TR | MLL CXXC HTRF
N.N.O=C(O)C1(C(=O)O)CCC1.[Pt] | 6.0% | ? | ? | 0.0% | · | · | 8.0% | ? | 48.5µM*
Cc1c(C(=O)NCc2ccc(Cl)cc2)oc2ccc3c(c12)C(=O)CC(C)(C)O3 | · | · | · | 1.4% | ? | -0.4% | · | · | ·
Cc1ccc(/C=C2/C(=O)c3ccc(C(=O)O)cc3C2=O)o1 | ? | ? | 39.8µM* | -2.9% | -1.7% | -1.8% | ? | ? | 38.5µM*
Fc1ccccc1COc1ccc(Br)cc1CNCc1cccnc1 | ? | -4.7 | ? | 0.9% | · | 0.4% | ? | ? | -9.5%
COc1ccc(C(C[N+](=O)[O-])C2(c3ccc(OC)c(OC)c3)C(=O)c3ccccc3C2=O)cc1 (stereo unspecified) | 10.0% | 2.1 | ? | 0.0% | 1.6% | -2.3% | 25.3% | 18.0% | 23.3%
S=C(NC1CCCCC1)N1CCN(C2CCCCC2)CC1 | ? | -10.5 | ? | 0.0% | -10.6% | 1.0% | ? | 13.7% | -0.3%
CCCCNC(=O)c1sc2ncnc(NCC3CCCO3)c2c1C (stereo unspecified) | · | · | · | · | · | -0.3% | · | · | ·
O=C(O)c1ccc2c(c1)C(=O)/C(=C\c1ccco1)C2=O | ? | 4.2 | 31.6µM* | 0.0% | 2.2% | 0.6% | 22.5µM* | 17.8% | 48.5µM*
CCN(CC)CCC[C@H](C)Nc1c2ccc(Cl)cc2nc2ccc(OC)cc12 | -22.5%[24.8 µM] | ? | 44.7µM* | 3.55µM* | · | · | 50.3µM* | ? | -0.2%
Cc1nc2ccn(Cc3cccs3)c(=O)c2cc1C(=O)NCc1ccccc1 | · | · | · | 0.0% | 4.3% | 10.9% | · | · | ·
Cc1ccccc1S(=O)(=O)NC1OC(=O)C(Cl)=C1Cl (stereo unspecified) | 0.4% | 1.9 | ? | 1.1% | 1.0% | 1.3% | 44.8µM* | 159µM* | ?
CCn1c(=O)c2ccccc2n(Cc2ccc([N+](=O)[O-])cc2)c1=O | 21.8% | -3.0 | ? | · | -1.4% | -3.6% | ? | ? | 22.1%
NC(=O)CN1C(=O)C(=O)N(Cc2cccc(Cl)c2)C1=O | 3.3% | 1.6 | ? | · | -0.2% | 0.0% | 66.2% | -9.1% | -3.0%
CSC1=NCCCN1C(=O)c1c(-c2ccccc2Cl)noc1C | · | -2.8 | ? | 2.2% | -0.8% | 2.1% | ? | 24.9% | -4.7%
CCOC(=O)COc1ccc(/C=C2/C(=O)NN(c3ccc(F)cc3)C2=O)cc1OC | 11.1% | 4.1 | ? | · | -3.3% | 3.9% | ? | ? | 17.9%
COc1ccccc1/C=C1/C(=O)ON=C1C | -2.5% | -6.5 | ? | · | -0.7% | 3.8% | 100µM* | 126µM* | -13.6%
O=C1c2ccccc2-c2n[nH]c3cccc1c23 | ? | ? | ? | -0.2% | -2.3% | 0.3% | 35.6µM* | ? | 17.9%
Cc1ccc(NC(=S)NCCC2=CCCCC2)cc1 | ? | -2.7 | -2.5% | 2.1% | · | 4.5% | · | · | ·
O=C(O)c1ccccc1-c1c2cc(Br)c(=O)c(Br)c-2oc2c(Br)c(O)c(Br)cc12 | ? | ? | ? | · | · | · | 0.633µM* | 5.03µM* | -61.7%
O=C1C(=Cc2cccs2)C(=O)c2ccccc21 | 10.4% | -4.4 | ? | 6.1% | -3.5% | 2.2% | 22.5µM* | ? | 15.0%
CCCCc1cc(=O)oc2cc(OCC(=O)N(CC)CC)c(Cl)cc12 | -5.1% | -0.2 | -2.4% | 0.0% | 3.8% | 1.4% | · | · | ·
CCOc1ccc2[nH]c(=O)c(CN(CCc3ccccc3)C(=O)N3CCOCC3)cc2c1 | 6.7% | 4.6 | -7.7% | 0.8% | 3.5% | 3.2% | · | · | ·
N#Cc1nc(-c2ccc(OCc3ccccc3)cc2)oc1NCCN1CCOCC1 | 5.6% | 2.6 | 4.4% | 0.0% | · | · | · | · | ·
NS(=O)(=O)c1ccc(NC2=CC(=O)C(=O)c3ccccc32)cc1 | ? | -5.4 | ? | · | · | 1.0% | ? | ? | 107.8%
Cc1ccc(C(=O)NCCc2nnc3n2CCN(C(=O)c2ccnc(Cl)c2)CC3)cc1 | · | · | · | · | · | -0.6% | · | · | ·
SMILES | Menin-MLL TR inh | Menin MLL FP FL | MLL CXXC-DNA inh | Epigenetic derep | ClpP mod | PINK1 modulator | MLL CXXC Fl | MLL CXXC FP-TR | MLL CXXC HTRF
COc1ccc(CCNC(=O)C2=CC=CN3CCS(=O)(=O)N=C23)cc1 | · | · | · | · | -21.2% | -1.0% | · | · | ·
Nc1c(S(=O)(=O)c2ccccc2)c2nc3ccccc3nc2n1CCN1CCOCC1 | 5.9% | -0.3 | 10.8% | 0.0% | 3.9% | 3.0% | · | · | ·
O=c1cc(/C=C/c2ccc([N+](=O)[O-])cc2)c2ccccc2[nH]1 | · | · | · | · | -0.7% | · | · | · | ·
COc1cc(/C=C2\C(=O)NN(c3ccccc3)C2=O)cc([N+](=O)[O-])c1O | ? | 7.3 | 25.1µM* | -0.5% | · | 0.4% | 44.8µM* | 113µM* | 26.2%
COc1ccc(OC)c(/C=C/c2c3ccccc3cc[n+]2C)c1 | · | · | · | · | -6.3% | 4.2% | · | · | ·
COC(=O)c1c(NC(=O)CN2CCC3(O)CCCCC3C2c2ccc(F)cc2)sc(C)c1C (stereo unspecified) | 4.5% | 6.6 | 9.7% | -0.8% | -19.9% | 6.8% | · | · | ·
Cn1ncc(N=Cc2c(O)ccc3ccccc23)c1C(=O)Nc1cccc(Cl)c1 | ? | ? | 44.7µM* | ? | · | -2.1% | · | · | 118.0%
COc1ccc(C2c3c(n(C)c4ccccc34)C(=O)N2CC(=O)Nc2cc(Cl)ccc2C)cc1 (stereo unspecified) | · | · | · | 1.6% | ? | -0.5% | · | · | ·
O=C(O)c1ccc(NC2=C/C(=N/S(=O)(=O)c3ccccc3)c3ccccc3C2=O)cc1 | ? | -5.3 | ? | -0.5% | · | -2.0% | ? | ? | 77.3%
O=C1OC(c2ccc(Cl)cc2)/C(=C(/O)c2ccccc2)C1=O (stereo unspecified) | 34.3% | -1.8 | ? | -1.2% | -0.1% | 4.8% | 5.2% | 126µM* | 30.5%
CSc1nc(-c2ccco2)cc(C(F)(F)F)c1C#N | ? | 0.5 | 24.8% | 2.3% | -7.4% | 4.9% | · | · | ·
CCC1(C2CCN(C(=O)c3ccc(C)cc3C)CC2)NC(=O)N(CCc2scnc2C)C1=O (stereo unspecified) | · | · | · | · | · | -0.5% | · | · | ·

Screening data from PubChem.
